Shn3 inh set2 = inhibitors of Schnurri-3 3'UTR reporter in osteoblasts; inhibition, % at 12.5 µM; Clone20 osteoblast Shn3 3'UTR firefly luciferase, 24 h; AID 588674; 360,000 compounds, 0.52% hits;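 active = mean inhibition of at least 75% with every replicate also reaching 75%; inconclusive = mean inhibition at least 75% but some replicate below; inactive = mean inhibition below 75%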
Peg3 promoter = inhibitors of Peg3 promoter. HeLa PEG-Prom luciferase reporter, luminescence, overnight. inhibition, % at 20 µM. 360,000 compounds, 1.7% hits. AID 588405;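 active = inhibition of at least 50% at 20 µM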
ABHD5 PLIN5 PPI = ABHD5-PLIN5 protein interaction inhibition | Split G. princeps luciferase complementation, luminescence, 4 h | inhibition, % at 4 µM | 360,000 compounds, 0.78% hits;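 active = inhibition above the mean inhibition across every tested compound plus 3 SD, cut at about 22% in these data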
Target sequence (Q00G26 whole entry, looked up): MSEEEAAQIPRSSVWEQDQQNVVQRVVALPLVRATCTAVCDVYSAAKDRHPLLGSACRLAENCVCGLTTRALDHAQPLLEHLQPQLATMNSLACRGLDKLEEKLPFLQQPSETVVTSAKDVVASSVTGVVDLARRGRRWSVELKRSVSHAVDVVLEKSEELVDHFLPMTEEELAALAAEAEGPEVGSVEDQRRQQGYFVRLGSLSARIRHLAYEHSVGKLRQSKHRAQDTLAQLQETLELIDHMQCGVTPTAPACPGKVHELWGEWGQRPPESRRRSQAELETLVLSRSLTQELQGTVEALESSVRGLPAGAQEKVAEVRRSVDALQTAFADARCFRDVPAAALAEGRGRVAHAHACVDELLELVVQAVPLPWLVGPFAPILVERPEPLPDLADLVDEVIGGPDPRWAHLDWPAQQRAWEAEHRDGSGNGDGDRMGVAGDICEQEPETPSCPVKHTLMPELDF
Target sequence (Q8WTS1 whole entry, looked up): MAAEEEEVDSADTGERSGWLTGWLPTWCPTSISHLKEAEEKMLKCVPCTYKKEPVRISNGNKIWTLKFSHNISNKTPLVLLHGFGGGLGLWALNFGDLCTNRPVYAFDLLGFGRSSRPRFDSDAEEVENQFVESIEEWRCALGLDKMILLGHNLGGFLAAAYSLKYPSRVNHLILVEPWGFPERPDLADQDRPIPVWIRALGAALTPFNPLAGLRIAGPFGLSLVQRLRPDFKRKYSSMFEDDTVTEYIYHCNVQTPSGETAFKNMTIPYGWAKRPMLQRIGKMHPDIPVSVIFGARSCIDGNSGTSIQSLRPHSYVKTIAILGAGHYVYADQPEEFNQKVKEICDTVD
TRPM1 prom inh = MITF TRPM1 promoter inhibition in SK-MEL-5 cells | inhibition, % at 12.5 µM | 330,000 compounds, 0.83% hits | SK-MEL-5 TRPM1 promoter luciferase, 24 h | AID 488899;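 active = mean inhibition across replicates of 60% or more, whatever share of single replicates reaches that level; inconclusive = some that reach 60%, reason not given; inactive = mean inhibition across replicates below 60%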
EWS-Fli inh = blocks EWS/Fli oncoprotein-driven transcription; inhibition, % at 12.6 µM; AID 651661; 350,000 compounds, 0.67% hits; A673 NR0B1-luciferase reporter, viability-normalised;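 active = mean inhibition of at least 50% after viability correction, with every replicate also passing that limit; inconclusive = mean reaches 50% but only one of two replicates passes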;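 also: firefly luciferase signal divided by Alamar Blue viability fluorescence both relative to DMSO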
PAX8 inh HTS = PAX8 transcriptional activity inhibition. RMG-I TPO-luciferase reporter, SteadyGlo, 24 h. inhibition, % at 12.6 µM. 360,000 compounds, 1.2% hits. AID 652154;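 active = mean replicate inhibition at least 60% with every replicate also reaching 60%; inconclusive = only one of the two criteria is met; inactive = mean below 60% and not all replicates reaching 60%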;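 also: luciferase light reporting Pax8 driven TPO promoter activity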
A number is an active result; i = inactive; ? = inconclusive; nt = no result given; ! = not confirmed by another sample. Shown are actives, neighbours in structure and some others; about 3% of the full set was active somewhere.

SMILES	Shn3 inh set2	Peg3 promoter	ABHD5 PLIN5 PPI	TRPM1 prom inh	EWS-Fli inh	PAX8 inh HTS
COC(=O)c1ccc(/C=C/C(=O)OCC(=O)Nc2sccc2C(N)=O)cc1	i	89	i	i	nt	nt
Cc1ccccc1C(=O)N1CCC(C(=O)Nc2ccc(S(=O)(=O)N3C(C)CCCC3C)cc2)CC1 (stereo not given)	i	78	i	i	i	i
COc1ccc(-c2nsc3c(N4CCCCC4)ncnc23)cc1	i	i	i	64.7	nt	75.5
CC[C@@H](C(=O)[C@@H](C)[C@@H](O)[C@H](C)[C@@H]1O[C@@H]([C@@H](CC)C(=O)O)CC[C@@H]1C)[C@H]1O[C@]2(C=C[C@@H](O)[C@]3(CC[C@@](C)([C@H]4CC[C@](O)(CC)[C@H](C)O4)O3)O2)[C@H](C)C[C@@H]1C	i	101	i	78	i	109
Cc1c(Cl)ccc2c(C(=O)NCCCn3nccc3C)cc(-c3ccccn3)nc12	i	i	i	i	i	i
C[C@@H]1CCCCO[C@H](CN(C)C(=O)Nc2ccccc2)[C@H](C)CN([C@@H](C)CO)C(=O)c2cc(NS(=O)(=O)c3ccccc3)ccc2O1	nt	nt	nt	nt	i	i
COc1ccc(NC(=O)/C(Cl)=C(/Cl)S(=O)Cc2ccccc2Cl)cn1 (stereo not given)	nt	nt	nt	98	nt	nt
CN(C)CC(=O)N1[C@H](C#N)[C@@H](c2ccc(C#Cc3cccnc3)cc2)[C@H]1CO	nt	nt	nt	nt	i	i
Cc1noc(C)c1NC(=O)Nc1cccc2c1O[C@H](CN(C)Cc1ccccc1)[C@@H](C)CN([C@H](C)CO)C2=O	nt	nt	nt	nt	i	i
CN(C)c1ccc(/C=C/c2cccc[n+]2[O-])cc1	i	i	i	i	i	i
CC(C)c1cccc(NC(=O)C[C@H]2CC[C@H]3[C@@H](COc4ccc(NC(=O)NCc5ccccc5)cc4C(=O)N3C)O2)c1	nt	nt	nt	nt	i	64
C/C=C/c1ccc([C@@H]2[C@H](CO)N(C(C)=O)C23CN(C(=O)c2ccc(F)cc2)C3)cc1	nt	nt	nt	nt	i	i
O=C(Nc1ccc(F)cc1)N1CCCCN2[C@H](CO)[C@H](c3ccc(-c4ccccc4F)cc3)[C@H]2C1	nt	nt	nt	nt	i	64
CC(C)(C)c1cc(C(=O)NN)n(Cc2ccc(F)cc2)n1	i	i	i	i	i	i
O=C(c1ccoc1)N1CCN(c2cc(-c3ccccc3)nc3cc(-c4ccc(Br)cc4)nn23)CC1	i	i	i	nt	i	i
N=c1c2c(ncn1Cc1ccco1)Oc1cc(O)ccc1C2c1ccccc1 (stereo not given)	i	i	i	i	i	i
Cc1ccc(S(=O)(=O)Nc2ccc3c(c2)C(=O)N([C@H](C)CO)C[C@H](C)[C@@H](CN(C)C(=O)CCC(F)(F)F)OCCCC[C@H](C)O3)cc1	nt	nt	nt	nt	i	i
CCOC(=O)/C=C(\C)Sc1cc(O)c2ccccc2c1O	i	i	i	83	i	i
COc1ccc(NC(=O)N2CC(=O)N3[C@H](C2)[C@H](c2ccc(/C=C/c4ccccc4)cc2)[C@@H]3CO)cc1	nt	nt	nt	nt	i	105
S=C1Cc2ccccc2N1	i	95	86	91	66	106
CCC(=O)Nc1ccc(C(=O)OCc2ccccc2)cc1	i	i	i	i	i	i
C[C@@H]1CN([C@H](C)CO)C(=O)c2cccc(NC(=O)C3CCOCC3)c2O[C@H]1CN(C)CC1CC1	nt	nt	nt	nt	i	i
C[C@@H]1CN([C@@H](C)CO)C(=O)c2cc(NS(=O)(=O)c3cccs3)ccc2O[C@@H]1CN(C)CC1CCCCC1	nt	nt	nt	nt	i	i
CCC(=O)N1CCCCN2[C@H](C1)[C@H](c1ccc(C#Cc3cccnc3)cc1)[C@@H]2CO	nt	nt	nt	nt	i	i
C[C@H]1CCCCO[C@@H](CN(C)Cc2ccc(C(F)(F)F)cc2)[C@@H](C)CN([C@@H](C)CO)C(=O)c2cc(N(C)C)ccc2O1	nt	nt	nt	nt	i	i
SMILES	Shn3 inh set2	Peg3 promoter	ABHD5 PLIN5 PPI	TRPM1 prom inh	EWS-Fli inh	PAX8 inh HTS
C[C@H](CO)N1C[C@H](C)[C@@H](CN(C)S(=O)(=O)c2cn(C)cn2)Oc2c(NC(=O)Nc3cccc4ccccc34)cccc2C1=O	nt	nt	nt	nt	i	nt
C[C@H]1CN([C@@H](C)CO)C(=O)c2cc(NS(=O)(=O)c3cn(C)cn3)ccc2O[C@@H]1CN(C)C(=O)Nc1cccc2ccccc12	nt	nt	nt	nt	i	nt
C[C@@H]1CCCCO[C@@H](CN(C)S(=O)(=O)c2ccccc2)[C@H](C)CN([C@H](C)CO)C(=O)c2cc(NS(=O)(=O)c3ccc(Cl)cc3)ccc2O1	nt	nt	nt	nt	i	65.9
CN(C)CCNC(=O)c1coc(=O)c(Br)c1	i	i	i	i	nt	nt
O=C(CCCN1C(=O)/C(=C/c2ccccc2Cl)SC1=S)Nc1cccnc1	i	71	i	i	nt	81
C[C@@H]1CN([C@H](C)CO)C(=O)c2cc(NC(=O)c3ccncc3)ccc2O[C@@H](C)CCCCO[C@H]1CN(C)C(=O)Nc1ccccc1	nt	nt	nt	nt	i	i
N#CC1c2ccccc2-c2ccccc2N1C(=O)c1ccccc1 (stereo not given)	i	i	i	nt	54.5	i
C[C@H](CO)N1C[C@H](C)[C@@H](CN(C)S(=O)(=O)c2ccc(F)cc2)Oc2ccc(NC(=O)Nc3ccc(F)cc3)cc2CC1=O	nt	nt	nt	nt	i	nt
COc1ccc(C2NC3=C(CCC3)C3(C#N)C(OC)(OC)N=C(N)C23C#N)cc1 (stereo not given)	i	i	i	79.8	nt	nt
CC(=O)c1sc(NC(=O)CCS(=O)(=O)c2ccc(F)cc2)nc1C	i	i	i	nt	i	76.9
CCC(=O)N1C[C@@H](C)[C@H](OC)CN(C)C(=O)c2ccc(NC(=O)Nc3cccc(F)c3)cc2OC[C@H]1C	nt	nt	nt	nt	i	nt
COc1ccc(-c2cnc3c(NC=O)cc(-c4cccc(NS(C)(=O)=O)c4)cn23)cc1OC	i	69.4	i	nt	i	111.6
CCC(=O)N1CC[C@H]2[C@@H]1c1cc(-c3cccc(OC)c3)ccc1N(C)[C@H]2CO	nt	nt	nt	nt	i	i
Cc1ccc(-n2nc3c([n+]2[O-])CCc2c-3no[n+]2[O-])cc1	90	i	i	i	nt	i
S=C(NCCCCN(Cc1ccc(Cl)cc1)c1ccc(Br)cn1)NCCCc1cnc[nH]1	i	96	i	nt	i	i
COc1ccc(C(C)NC(=O)c2ccc([N+](=O)[O-])cc2)cc1OC (stereo not given)	i	i	i	i	i	i
CCOC(=O)c1cc2c(=Cc3ccc(N(C)C)cc3)c3ccccc3n2[n+]1C	?	i	i	86	i	i
CC(=O)c1ccc(NC(=O)C(C)OC(=O)/C=C/c2ccco2)cc1 (stereo not given)	88	i	i	i	i	i
NC(=O)CC(NC(=O)c1ccc(Br)cc1)c1ccc(N2CCCCCC2)c([N+](=O)[O-])c1 (stereo not given)	89.5	i	i	i	i	i
CCC(C)(C)NC(=O)c1ccc(Sc2nncn2C)c([N+](=O)[O-])c1	i	i	i	i	i	i
C[C@@H]1CN([C@@H](C)CO)C(=O)c2cc(NC(=O)Nc3cccc4ccccc34)ccc2O[C@@H](C)CCCCO[C@@H]1CN(C)CC1CCCCC1	nt	nt	nt	nt	82	i
COCCNC(=O)C[C@H]1CC[C@@H]2[C@H](COc3ccc(NC(C)=O)cc3C(=O)N2C)O1	nt	nt	nt	nt	i	i
Cc1noc(C)c1NC(=O)N[C@H]1CC[C@@H](CCNC(=O)C2CCOCC2)O[C@H]1CO	nt	nt	nt	nt	i	i
COc1cc(CCC(=O)Nc2nnc(C)s2)cc(OC)c1OC	i	i	i	i	51	i
